Screening data as filed in PubChem BioAssay.
Cycloheximide cs = Cycloheximide Counterscreen for Small Molecule Inhibitors of Shiga Toxin; cell reporter, cycloheximide protein synthesis inhibition counterscreen; max response, %; hit rate 12% among 300,000; in the data active = max response mostly above about 13%, no sharp cut-off; inactive = mostly below about 14%; note: read at 38.3 µM for the half of the compounds with a filed dose; 0% is about no effect
TbPYK inhibitor = qHTS of Trypanosoma Brucei Inhibitors; pyruvate kinase (Trypanosoma brucei), Q57TT1; TbPYK enzyme, Kinase-Glo Plus ATP luminescence, 45 min; Potency, µM (doses to about 76.8 µM), inactives show top-dose activity, negative = inhibition, most hits filed as inhibitors; hit rate 0.12% among 410,000; AID 624173, 2012; note: potency is the fitted concentration of half-maximal effect; % is set by controls: 0 for no effect and ±100 for the full control effect; nearly all actives have a fitted effect of over 50% in size
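In this concentration-response screen, enzyme-free wells defined baseline while DMSO plates tracked drift. Each reaction combined TbPYK, substrate, compound and 130 uM ADP for 45 min at room temperature. Kinase-Glo Plus luminescence gave the signal.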
Shiga inhibitor = A qHTS for Small Molecule Inhibitors of Shiga Toxin; AID 2315, 2010; Vero cells, Shiga toxin protein synthesis inhibition reporter; inhibition, % at 38.7 µM; hit rate 9.2% among 290,000; in the data active = inhibition mostly above about 28%, no sharp cut-off; inactive = mostly below about 43%; note: 0% is about no effect
Sm TGR block = qHTS Assay for the Inhibitors of Schistosoma Mansoni Peroxiredoxins | Schistosoma mansoni thioredoxin glutathione reductase (TGR), Q962Y6 | purified TGR, DTNB reduction, TNB absorbance 405 nm | Potency, µM (titrated, usually from 114 µM), for the others: top-dose activity change, negative = inhibition, most hits filed as inhibitors | hit rate 3% among 360,000; note: potency is the fitted concentration of half-maximal effect; % is set by controls: 0 for no effect and ±100 for the full control effect; nearly all actives have a fitted effect of over 60% in size
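TGR 20 nM + NADPH 100 uM (dispensed conc.), cpd preinc 15 min RT; start with NADPH (500 uM addition) then DTNB (15 mM addition). Kinetic TNB absorbance, 405 nm filter. Four-parameter Hill fit across titration.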
Giardia FBPA inh = qHTS Assay for Inhibitors of Fructose-1,6-bisphosphate Aldolase from Giardia Lamblia; AID 2451, 2010; Potency, µM (series often up to 59.6 µM), without a hit: at the top dose activity, negative = inhibition, actives largely listed as inhibitors; purified Giardia FBPA; hit rate 0.71% among 290,000; A8B2U2; note: potency is the fitted concentration of half-maximal effect; % is set by controls: 0 for no effect and ±100 for the full control effect; nearly all actives have a fitted effect of over 55% in size
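40 nM FBPA preincubated 10 min at RT with compound (up to 57.5 uM final), then substrate plus GAPDH/TPI/NAD/arsenate coupling and diaphorase/resazurin added. Fluorescence read after 20 min at RT, 525/598 nm.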
LmPK inh = qHTS Assay for Inhibitors of Leishmania Mexicana Pyruvate Kinase (LmPK); hit rate 0.37% among 290,000; purified LmPK, Kinase-Glo ATP luminescence, 1 h; AID 1721, 2009; Potency, µM (doses to about 57.5 µM), for the others: top-dose activity change, negative = inhibition, most hits filed as inhibitors; note: potency is the fitted concentration of half-maximal effect; % is set by controls: 0 for no effect and ±100 for the full control effect
Target sequence (Q27686 whole entry, looked up): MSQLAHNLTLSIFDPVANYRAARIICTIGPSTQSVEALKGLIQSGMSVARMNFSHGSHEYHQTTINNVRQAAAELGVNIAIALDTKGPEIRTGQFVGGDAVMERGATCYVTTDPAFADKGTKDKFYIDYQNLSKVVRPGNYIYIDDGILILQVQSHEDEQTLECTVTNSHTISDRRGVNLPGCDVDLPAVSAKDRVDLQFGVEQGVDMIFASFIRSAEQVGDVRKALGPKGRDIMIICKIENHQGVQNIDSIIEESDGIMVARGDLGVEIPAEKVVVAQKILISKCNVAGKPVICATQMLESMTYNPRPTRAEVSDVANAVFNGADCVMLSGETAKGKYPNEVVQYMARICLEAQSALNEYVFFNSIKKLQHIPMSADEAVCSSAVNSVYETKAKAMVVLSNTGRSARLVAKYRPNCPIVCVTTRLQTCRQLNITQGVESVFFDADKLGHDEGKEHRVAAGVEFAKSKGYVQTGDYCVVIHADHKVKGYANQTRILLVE
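qHTS format; LmPK 0.1 nM; substrates PEP 0.5 mM and ADP 0.1 mM. One-hour room-temperature incubation, then coupled luciferase luminescence; 0.5 nM enzyme wells mark activation.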
Numbers without * were called inactive; [ ] = dose if it differs, or a comment. Many of the other results were omitted from the sample, so hits are more common in it than they were. Unless noted, calls come from the whole dose curve; as a rule, active = well fitted curve in the direction sought with a large enough effect; inconclusive = small, poorly fitted or top-dose-only effect, or another doubt; inactive = no such curve, though single readings can be large; an effect the other way counts as inactive or inconclusive.

Screening COCCn1c(CN2CCN(C(c3ccccc3)c3ccccc3)CC2)nc2c1c(=O)n(C)c(=O)n2C returned Cycloheximide cs 2, TbPYK inhibitor -8%, Shiga inhibitor -4, Sm TGR block -14%, Giardia FBPA inh 14% and LmPK inh -3%.
O=C1COc2ccc(-c3cc(-c4ccccc4)c4c(n3)-c3ccccc3OC4)cc2N1 was read as TbPYK inhibitor -3% and Sm TGR block 6%.
`C/C(=N\NS(=O)(=O)c1ccc(C(C)(C)C)cc1)c1ccccc1` gave Cycloheximide cs 6, TbPYK inhibitor 2%, Shiga inhibitor 2, Sm TGR block -16%, Giardia FBPA inh -2% and LmPK inh 4%.
CCC1C(=O)n2nc(-c3ccccc3)cc2N=C1C (configuration not stated) was read as Cycloheximide cs 40*, TbPYK inhibitor 1%, Shiga inhibitor active, Sm TGR block 2%, Giardia FBPA inh 5% and LmPK inh -12%.
For COc1ccc2nc(N3CCC(C)CC3)c(C#N)cc2c1 the results were Cycloheximide cs 44*, TbPYK inhibitor 0%, Shiga inhibitor 92*, Sm TGR block -26%, Giardia FBPA inh -9% and LmPK inh 6%.
Cc1nnc(CN(C)C(=O)c2cc(COc3ccc(C)c(C)c3)on2)o1 was read as Cycloheximide cs 36*, TbPYK inhibitor 0%, Shiga inhibitor 44, Sm TGR block -3% and LmPK inh 6%.
`CCCCSc1ccc2nc(-c3ccc(C#N)cc3)cn2c1` gave Cycloheximide cs 58*, TbPYK inhibitor -5%, Shiga inhibitor 58, Sm TGR block 9%, Giardia FBPA inh -18% and LmPK inh -3%.
CC(C)Oc1cccc(-c2cc(C(=O)N3CCN(c4ncccn4)CC3)c3ccccc3n2)c1 was read as Cycloheximide cs 43*, Shiga inhibitor 68*, Sm TGR block 8%, Giardia FBPA inh -4% and LmPK inh 0%.
`COc1ccc(C(=O)Nc2ccc(NC(=O)c3ccco3)cc2)cc1` gave Cycloheximide cs -6, TbPYK inhibitor -9%, Shiga inhibitor 29, Sm TGR block 8%, Giardia FBPA inh -3% and LmPK inh 5%.
Screening N/C(=N\OCc1ccc([N+](=O)[O-])cc1)c1ccncc1 returned Cycloheximide cs 27*, TbPYK inhibitor -2%, Shiga inhibitor 58*, Sm TGR block -1%, Giardia FBPA inh -10% and LmPK inh 1%.
`Cc1ccc(NC(=O)/C(=C\c2ccco2)NC(=O)c2ccco2)cc1` gave Cycloheximide cs 1, TbPYK inhibitor -18%, Shiga inhibitor -2, Sm TGR block 45µM*, Giardia FBPA inh 7% and LmPK inh -1%.
For O=C(N/N=C/c1c(O)n(C2CCCCC2)c(=S)[nH]c1=O)c1ccccc1O the results were Cycloheximide cs 15, TbPYK inhibitor -2%, Shiga inhibitor 11, Sm TGR block 0%, Giardia FBPA inh inconclusive and LmPK inh 10%.
For Cc1cccc(NC(=S)N/N=C/c2ccc3c(c2)OCO3)c1 the results were Cycloheximide cs 49*, TbPYK inhibitor -1%, Shiga inhibitor active, Sm TGR block -1%, Giardia FBPA inh 29% and LmPK inh -1%.
`CC(=O)OC[C@@H]1O[C@H](C/C=N\O[C@@H]2O[C@H](COC(C)=O)[C@@H](OC(C)=O)[C@H](OC(C)=O)[C@H]2OC(C)=O)C=C[C@@H]1OC(C)=O` gave Giardia FBPA inh 2%[12.9 µM].
`CC(C)Oc1ccc(C(=O)NC2=NCCS2)cc1` gave Cycloheximide cs 20*, TbPYK inhibitor -18%, Shiga inhibitor 57, Sm TGR block -7%, Giardia FBPA inh inconclusive and LmPK inh -10%.
`Cc1ccccc1NC(=O)c1cc2ccccc2o1` gave Cycloheximide cs 37*, TbPYK inhibitor -11%, Sm TGR block -17%, Giardia FBPA inh 1% and LmPK inh -11%.
CSc1nc2sc3c(c2c(=O)n1-c1ccc(C)cc1)CCCC3 was read as TbPYK inhibitor 2% and Sm TGR block -5%.
